Assay outcomes deposited in PubChem BioAssay by National Center for Advancing Translational Sciences (NCATS).
RXFP1 antag: blocks the human relaxin receptor RXFP1; AID 1259400; 350,000 compounds, 0.59% hits; Q9HBX9; HEK293-RXFP1, relaxin-stimulated cAMP HTRF, 30 min; hits give low values; activity change, negative = inhibition, % at 57.5 µM;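 active = activity change of -60% or lower, but not beyond a set lower limit; inconclusive = change between -60% and -40%, or beyond the set limit; inactive = change above -40%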
RXFP1 agonist: agonists of human relaxin receptor RXFP1; Q9HBX9; HEK293T-RXFP1 cAMP TR-FRET, 30 min; response scale: percent of porcine relaxin response, buffer zero; Potency, µM (series often up to 57.5 µM), for the others: top-dose activation, most hits filed as activators; 370,000 compounds, 0.3% hits; active = well fitted activation curve with a large enough effect; inconclusive = small, poorly fitted or top-dose-only effect; note: potency is the fitted concentration of half-maximal effect; nearly all actives have a fitted effect of over 60% in size
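HEK293T cells stably expressing RXFP1 were pretreated with the PDE4 inhibitor Ro 20174, exposed to compounds for 30 min at 37C, lysed, and cAMP was read by TR-FRET. Data normalized to buffer (basal) and 29 nM porcine relaxin (100%).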
KCNH2 WT inh: KCNH2 (human, wildtype) channel inhibition. AID 720551. Q12809. U2OS, BacMam KCNH2, thallium flux FluxOr; hits give low values. activity change, % at 1.84 µM. 340,000 compounds, 0.37% hits;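 active = maximum activity change below -70%; inconclusive = maximum activity change between -70% and -50%; inactive = maximum activity change above -50%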
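U2OS cells transduced with wild-type KCNH2 virus are loaded with FluxOr dye for 45 min, and thallium flux is measured in kinetic reads before and after stimulation buffer. Rate constants are normalized to DMSO controls.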
KCNH2 3.1 inh: KCNH2 3.1 (human) potassium channel inhibition | U2OS KCNH2 3.1, thallium flux FluxOr; hits give low values | activity change, % (tested at about 1.8 µM) | 340,000 compounds, 0.95% hits | AID 720553;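 active = maximum activity change below -70%; inconclusive = maximum activity change from -70% to -50%; inactive = maximum activity change above -50%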;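 note: thallium influx rate constant from kinetic fluorescence after stimulation buffer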
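Normalized rate constant (relative to positive and negative DMSO controls) derived from a 2 min kinetic fluorescence read after stimulation; U2OS cells expressing the 3.1 isoform via virus at 1.77 x 10^8 /mL.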
Akt phos inh: blocks phosphorylation of Akt; Neuro2A IGF-stimulated pAkt S473 HTRF, 20 min; hits give low values; activity change, % for hits at 50 µM; 360,000 compounds, 0.32% hits; in the data active = activity change below about -80%; inconclusive = mostly about -51% to -80%
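Neuro2A cells (4,500/well, DMEM with 0.5% FBS) were treated with compound at a single 50 µM final concentration, stimulated with 6 nM IGF for 20 min at 37 °C, and lysed. Phospho-Akt Ser473 was read by HTRF as 665/615 ratio ×10^4.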
* = called active by the depositor; i = inactive; ? = inconclusive; . = no result shown. This is a sample that favours compounds with a hit; in the whole collection about 1.7% have one here. % is set by controls: 0 for no effect and ±100 for the full control effect.

SMILES	RXFP1 antag	RXFP1 agonist	KCNH2 WT inh	KCNH2 3.1 inh	Akt phos inh
C[C@@]12C(=O)Nc3ccc(Cl)cc3C(=O)N1[C@H]1c3cc(Br)ccc3OC[C@@H]1[C@@H]2c1ccccc1	.	.	8	-9	i
CN(c1ccccc1)S(=O)(=O)c1nnc(NC(=O)c2cccs2)s1	-6	-2%	.	.	.
O=C(CCCN1C(=O)c2ccccc2C1=O)NCCCn1ccnc1	1	1%	13	8	i
CNC(=O)C12CCC(C)(c3nc4cc(C)c(C)cc4nc31)C2(C)C (stereo not drawn)	7	6%	-5	-5	i
OC(COCc1ccco1)CN1CCN(C(c2ccccc2)c2ccccc2)CC1 (stereo not drawn)	-14	0%	-76*	-104*	i
Brc1cc(Br)c2ncnc(N3CCCCC3)c2c1	29	25µM*	-6	-1	-82%*
O=C(NC(=S)Nc1ccccc1)c1cc([N+](=O)[O-])ccc1N1CCOCC1	3	-1%	-15	.	i
CCOC(=O)C1(Cc2ccc(Cl)cc2)CCN(C2CCC2)CC1	-12	1%	8	-4	i
Cc1ccc(C)c(C(=O)CN2C(=O)CCC2=O)c1	1	1%	2	0	i
O=C(CCNC(=O)N1CC(=O)Nc2ccccc21)Nc1ccc(Cl)cc1	3	4%	0	14	i
O=[N+]([O-])c1ccc(OCCCOc2cccc3cccnc23)cc1	-22	1%	-19	-80*	i
Cc1ccc(-c2n[nH]c(=S)n2-c2ccccc2)cc1	-21	1%	-9	6	i
O=C(c1cc2c(s1)CCCC2)n1cccn1	-1	3%	4	-1	i
Cc1cc(C)cc(N(CC(=O)Nc2ccc(Br)cc2)S(=O)(=O)c2c(C)[nH]c(=O)[nH]c2=O)c1	5	-2%	-24	-109*	i
COc1ccc(C(=O)CC(=O)c2ccc(C(C)(C)C)cc2)cc1	-6	.	5	-8	i
Cc1ccc(S(=O)(=O)N(C)CC(=O)NCC(=O)Nc2ccc(F)c(F)c2F)cc1	-7	.	6	-4	i
Cc1c(C)n(CCC#N)c2ccc(Cl)cc12	.	1%	6	0	i
c1ccc(Nc2nc(Nc3ccccc3)nc(N3CCNCC3)n2)cc1	-101*	1%	9	-24	i
CCN(C(=O)Cn1nc(C)n2c(cc3cc(C)ccc32)c1=O)c1ccccc1	-24	0%	4	18	i
CN1CCc2c(sc3c2c(=O)n(-c2ccccc2)c2nnc(SCc4ccc(Cl)cc4)n32)C1	11	4%	-186*	-12	i
COc1ccc(C(=O)OCC(=O)NC(C)CCc2ccccc2)cc1OC (stereo not drawn)	-8	0%	-77*	80	i
C[C@H](NC(=O)c1nc[nH]c1C(=O)N1CCNCC1)C(=O)OC(C)(C)C	.	0%	-1	14	i
CCN(CCNC(=O)CN1CCN(Cc2ccc(Cl)cc2)C1=O)c1ccccc1	-33	-2%	0	2	i
CCOc1ccccc1N=C1SC(CC(=O)Nc2ccc(OC)cc2OC)C(=O)N1CCC1=CCCCC1 (stereo not drawn)	0	2%	-4	7	i
Cc1cc(NC(=O)c2ccccc2Cl)no1	-6	2%	9	18	-104%*
SMILES	RXFP1 antag	RXFP1 agonist	KCNH2 WT inh	KCNH2 3.1 inh	Akt phos inh
CCOC(=O)c1c(CSC(=N)N)n(-c2ccc(Br)cc2)c2cc(Br)c(OC(C)=O)cc12	-14	0%	-1	-11	i
OC(CN1CCCCC1)Cn1c2ccc(Cl)cc2c2cc(Cl)ccc21 (stereo not drawn)	-62*	-1%	20	-30	i
O=C(Nc1ccc(CN2CCOCC2)cc1)c1ccc(-c2cccc(Cl)c2)o1	-17	0%	-1	-49	i
O=C(NCCO)/C(=C\c1cccc([N+](=O)[O-])c1)NC(=O)c1cccs1	4	.	-5	-1	i
NC(=S)N/N=C\c1ccc(-c2cccc(Cl)c2Cl)o1	-28	-2%	4	?	-122%*
Cc1cc(=S)c2cccc(C)c2[nH]1	20	22µM*	2	5	i
CC(=O)Oc1ccccc1C1C[C@]2(C)CC(=O)NC2N1C(C)=O (stereo partly drawn)	-1	-3%	2	-107*	i
O=C(Nc1ccc(Nc2ccccc2)cc1)c1ccc(Br)o1	-68*	-1%	9	5	i
CCC(Sc1ncccc1C(=O)OC(C)C)C(=O)NCc1ccco1 (stereo not drawn)	2	0%	-9	-14	i
O=C(NCCC(=O)N1CCN(c2cccc(Cl)c2)CC1)c1ccc(Br)cc1	-13	0%	8	-75*	i
COc1ccccc1N1CCN(CC(O)COc2ccc3c(C)cc(=O)oc3c2)CC1 (stereo not drawn)	-3	3%	6	-2	i
COc1ccc(C(=O)Nc2ccc(N3CCN(Cc4ccccc4)CC3)cc2)cc1	-2	-1%	12	-85*	i
CN1CCN(C(=O)/C(=C/c2ccc(F)cc2)NC(=O)c2ccccc2)CC1	-4	0%	-23	-91*	i
CCOC(=O)N1CCN(Cc2cn[nH]c2-c2ccc(-c3ccccc3)cc2)CC1	10	-2%	i	24	i
NS(=O)(=O)OCC1CCCCC1	.	0%	-11	6	i
S=c1[nH]cnc2scc(-c3ccccc3)c12	-73*	2%	-2	4	i
O=C(NCc1ccc(Cl)cc1)C1CCCN(c2cnccn2)C1 (stereo not drawn)	9	0%	-5	3	i
CC(=O)c1cccc(N2C(=NC(=O)CCc3ccccc3)SC3CS(=O)(=O)CC32)c1 (stereo not drawn)	9	-3%	-15	-17	i
CCn1c(=O)c2c(nc3n2CCCN3CCc2ccc(OC)c(OC)c2)n(C)c1=O	-18	0%	1	-72*	i
O=C(NCC(O)c1ccc([N+](=O)[O-])cc1)C(c1ccccc1)c1ccccc1 (stereo not drawn)	-23	-1%	3	-11	i
CCOCCCN(C)C1CCN(C(=O)c2oc3ccccc3c2NC(=O)c2ccc(F)cc2)CC1	8	1%	-82*	-92*	i
CCc1ccccc1NC(=O)CSc1ncc(S(=O)(=O)c2ccccc2)c(=O)[nH]1	.	1%	.	.	.
Cc1ccc(C(=O)NCCn2cc(SCC(=O)Nc3nnc(C)s3)c3ccccc32)cc1	2	0%	-10	6	i
CC(C)CC1NC(=O)c2cccnc2-n2c1nc1cc(F)c(F)cc1c2=O (stereo not drawn)	10	.	11	1	i
CCOc1ccc(CCNS(=O)(=O)c2cnc[nH]2)cc1OCC	7	4%	-3	11	-132%*
